Among the data in ChEMBL document CHEMBL3988442, “University of Dundee, Small-Polar-MMV Screening Library” (2021) are Percent Effect values, retold here.

Each structure is given as a SMILES string.

The first assay concerns the target T1, Arginase-2, mitochondrial (Homo sapiens) (UniProt P78540).
T1 sequence (whole entry): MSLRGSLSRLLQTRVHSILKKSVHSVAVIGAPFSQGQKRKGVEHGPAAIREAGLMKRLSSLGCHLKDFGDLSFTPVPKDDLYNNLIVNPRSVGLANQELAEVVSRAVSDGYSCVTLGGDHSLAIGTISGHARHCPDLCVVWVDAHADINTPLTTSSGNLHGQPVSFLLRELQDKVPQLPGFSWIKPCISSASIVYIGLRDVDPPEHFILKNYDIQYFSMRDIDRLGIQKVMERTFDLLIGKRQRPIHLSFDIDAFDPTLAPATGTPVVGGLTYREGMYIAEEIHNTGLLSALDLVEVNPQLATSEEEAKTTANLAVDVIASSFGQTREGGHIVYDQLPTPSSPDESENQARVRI
The assay can be described thus: in vitro enzyme assay to detect the production of urea directly proportional to the activity of Arginase II. It counts as functional. Further details: scale not given: in the data most compounds retested in dose-response had high values. The note with it: 33.3 µM.
Regarding `CC(c1ccco1)N(C)Cc1nc2c(cnn2C)c(=O)[nH]1` (stereo not given), the Percent Effect was 2.77%.

`CCn1nc(C)c2nnn(CC(=O)Nc3cccc(Cl)c3)c(=O)c21`: the Percent Effect was -5.11%.

`CCCC(=O)NCc1cc(Br)c(OC)c(OC)c1`: the Percent Effect came to 15.6%.

On to `CC(=O)N(C)CC(=O)Nc1cccc(N2CCN(CC3CC3)CC2)c1`, for which the Percent Effect was -13.2%.

For `CS(=O)(=O)N1CC[C@H]2[C@H](C[C@@H](Cn3cncn3)N2CC2CC2)C1`, the Percent Effect is -4.14%.

In the case of `COc1ccnc(N2CCN(C(=O)CN3CCCC3=O)CC2)n1`, the Percent Effect stood at 2.88%.

In the case of `Cc1cc(C)n(CC2CCCCN2Cc2cscn2)n1` (stereo not given), the Percent Effect worked out at 4.42%.

Consider `O=C(CC1CCCC1)N1CCCC(c2n[nH]c3nccnc23)C1` (stereo not given), for which the Percent Effect was 7.66%.

In the case of `CCc1ccc(CN2CC[C@H]3C[C@H](c4nnc(C)[nH]4)O[C@@H]3C2)o1`, the Percent Effect was -6.79%.

As for `CN(C)CCNC(=O)c1cc(-c2cnc(N3CCCC3)nc2)cn1C`, the Percent Effect was -1.17%.

As for `Cc1cnn(CCNCc2ccccc2C#N)c1`, the Percent Effect is -0.554%.

`Cc1ccc(CN2CCC3(C2)C(=O)N(CC(C)C)c2ccccc23)s1` (stereo not given): the Percent Effect stood at 3.75%.

As for `NC(=O)Nc1cccc(Oc2ccccn2)c1`, the Percent Effect was -7.1%.

As for `CC(CNC(=O)Nc1cn[nH]c1)N1CCc2ccccc2C1` (stereo not given), the Percent Effect turned out to be 0.632%.

Consider `O=C(CCc1ccc(Br)cc1F)NS(=O)(=O)c1ccc2c(c1)OCCO2`, for which the Percent Effect amounted to 1.07%.

On to `CC(NC(N)=O)C(=O)N1CCCN(Cc2nccn2C(C)C)CC1` (stereo not given), for which the Percent Effect is -4.09%.

Consider `CN1Cc2c(C(=O)Nc3cccnc3)ncn2-c2ccccc2S1(=O)=O`, for which the Percent Effect is -4.39%.

`CN(C(=O)NCCCN1CCCC1)C1CCN(c2ccccc2)C1=O` (stereo not given): the Percent Effect is 0.766%.

On to `CCSCCC(=O)Nc1ncn(Cc2cccnc2)n1`, for which the Percent Effect turned out to be 3.65%.

On to `CNC(=O)[C@@]12CCO[C@@H]1CCN(S(=O)(=O)c1cccc(C)c1)C2`, for which the Percent Effect came out at 7.96%.

For the compound `CCC1CN(CC(=O)Nc2sccc2C#N)CCO1` (stereo not given), the Percent Effect was determined as 0%.

Turning to `CCn1c(C(=O)N2CCN(CC(C)O)CC2)cc2ccccc21` (stereo not given), the Percent Effect was -1.78%.

With `O=C(NCCCN1CCCC1)c1n[nH]c(=O)c2ccccc12`, the Percent Effect worked out at 2.13%.

With `COCC1CCCN(C(=O)c2cc(Cn3ccc4ccccc43)[nH]n2)C1` (stereo not given), the Percent Effect is -81.4%.

Regarding `CC(C)S(=O)(=O)NCC1CCCN(C(=O)c2ccc3c(c2)CCC3)C1` (stereo not given), the Percent Effect is -2.27%.

As for `N#Cc1c(F)cccc1N1CCC(NS(=O)(=O)c2cccs2)CC1`, the Percent Effect was -0.455%.

Turning to `CNc1nc2c(c(C(=O)N3CCCC3)n1)CN(Cc1nccn1C)CC2`, the Percent Effect was -2.79%.

Turning to `CC(C)CCN1CN=C(NS(=O)(=O)c2ccc(F)cc2)NC1`, the Percent Effect was -9.33%.

Turning to `CN(Cc1ncc(C(C)(C)C)o1)C1CCCN(c2cccnn2)C1` (stereo not given), the Percent Effect turned out to be 2.66%.

Take `Cc1nc2cc(C3CCN(Cc4cccc(F)c4F)C3)nn2c(O)c1C` (stereo not given): the Percent Effect is -1.16%.

`CCS(=O)(=O)CCN1CCCC1c1noc(C2CC2)n1` (stereo not given): the Percent Effect turned out to be 0%.

`Cc1nc(Cn2nc(C3CCNCC3)n(Cc3ccccc3)c2=O)no1`: the Percent Effect was -4.29%.

With `CN(C)C(=O)COC1COC2(CCN(S(C)(=O)=O)CC2)C1` (stereo not given), the Percent Effect was 9.87%.

For `CCNC(=O)NC(=O)CSC(C)c1c(F)cccc1F` (stereo not given), the Percent Effect was -4.17%.

For `Cn1cccc1CNC(=O)CCCc1nnc2ccccn12`, the Percent Effect is -8.28%.

Turning to `Cc1cccc(CN(Cc2ccc(C)o2)C2CC(C)(C)NC(C)(C)C2)n1`, the Percent Effect is -3.48%.

`Cc1ccc(C2CSCCN2C(=O)c2ccsc2)o1` (stereo not given): the Percent Effect was determined as 4.22%.

`Cc1csc(N2CCN(C(=O)CCC(=O)c3ccc(C)s3)CC2)n1`: the Percent Effect was -12.4%.

For the compound `O=C(c1cnccn1)N1C[C@@H]2CC[C@H](C1)N(C(=O)Cc1ccsc1)C2`, the Percent Effect was -16.6%.

In the case of `Cc1ncsc1C(=O)N1CCCC(c2noc(C(C)C)n2)C1` (stereo not given), the Percent Effect was found to be 33.5%.

A further assay deals with T2, Proteasome subunit beta (Trypanosoma cruzi) (UniProt O96673).
T2 sequence (whole entry): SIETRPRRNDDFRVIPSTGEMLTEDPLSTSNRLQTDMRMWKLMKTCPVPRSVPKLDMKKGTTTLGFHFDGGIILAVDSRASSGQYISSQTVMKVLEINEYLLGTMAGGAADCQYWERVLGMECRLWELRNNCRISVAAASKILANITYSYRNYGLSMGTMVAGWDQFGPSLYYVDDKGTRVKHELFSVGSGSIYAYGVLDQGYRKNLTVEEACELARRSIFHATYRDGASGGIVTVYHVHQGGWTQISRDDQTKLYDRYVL
The assay can be described thus: Trypanosoma cruzi proteasome chymotrypsin-like activity (TcProtChymo) assay. Further details: scale not given: in the data most compounds retested in dose-response had high values. Particulars: 9.37 µM. It counts as functional.
In the case of `CC(c1ccco1)N(C)Cc1nc2c(cnn2C)c(=O)[nH]1` (stereo not given), the Percent Effect was 15.1%.

Turning to `CCn1nc(C)c2nnn(CC(=O)Nc3cccc(Cl)c3)c(=O)c21`, the Percent Effect was 12.9%.

With `CCCC(=O)NCc1cc(Br)c(OC)c(OC)c1`, the Percent Effect worked out at 5.41%.

For the compound `CC(=O)N(C)CC(=O)Nc1cccc(N2CCN(CC3CC3)CC2)c1`, the Percent Effect came out at 1.46%.

Consider `CS(=O)(=O)N1CC[C@H]2[C@H](C[C@@H](Cn3cncn3)N2CC2CC2)C1`, for which the Percent Effect stood at 7.16%.

For `COc1ccnc(N2CCN(C(=O)CN3CCCC3=O)CC2)n1`, the Percent Effect came out at 7.02%.

As to `Cc1cc(C)n(CC2CCCCN2Cc2cscn2)n1` (stereo not given), the Percent Effect amounted to 7.52%.

Turning to `O=C(CC1CCCC1)N1CCCC(c2n[nH]c3nccnc23)C1` (stereo not given), the Percent Effect worked out at 11.2%.

Turning to `CCc1ccc(CN2CC[C@H]3C[C@H](c4nnc(C)[nH]4)O[C@@H]3C2)o1`, the Percent Effect was 17.2%.

For `CN(C)CCNC(=O)c1cc(-c2cnc(N3CCCC3)nc2)cn1C`, the Percent Effect is 0.0881%.

With `Cc1cnn(CCNCc2ccccc2C#N)c1`, the Percent Effect stood at 5.21%.

Turning to `Cc1ccc(CN2CCC3(C2)C(=O)N(CC(C)C)c2ccccc23)s1` (stereo not given), the Percent Effect is 7.02%.

As for `NC(=O)Nc1cccc(Oc2ccccn2)c1`, the Percent Effect was 8.53%.

In the case of `CC(CNC(=O)Nc1cn[nH]c1)N1CCc2ccccc2C1` (stereo not given), the Percent Effect came to 14.2%.

Regarding `O=C(CCc1ccc(Br)cc1F)NS(=O)(=O)c1ccc2c(c1)OCCO2`, the Percent Effect amounted to 4.97%.

Regarding `CC(NC(N)=O)C(=O)N1CCCN(Cc2nccn2C(C)C)CC1` (stereo not given), the Percent Effect was 2.74%.

Regarding `CN1Cc2c(C(=O)Nc3cccnc3)ncn2-c2ccccc2S1(=O)=O`, the Percent Effect worked out at 7.79%.

`CN(C(=O)NCCCN1CCCC1)C1CCN(c2ccccc2)C1=O` (stereo not given): the Percent Effect came to 20.9%.

Consider `CCSCCC(=O)Nc1ncn(Cc2cccnc2)n1`, for which the Percent Effect is 17.8%.

On to `CNC(=O)[C@@]12CCO[C@@H]1CCN(S(=O)(=O)c1cccc(C)c1)C2`, for which the Percent Effect worked out at 9.96%.

Regarding `CCC1CN(CC(=O)Nc2sccc2C#N)CCO1` (stereo not given), the Percent Effect amounted to 8.19%.

With `CCn1c(C(=O)N2CCN(CC(C)O)CC2)cc2ccccc21` (stereo not given), the Percent Effect turned out to be 6.42%.

In the case of `O=C(NCCCN1CCCC1)c1n[nH]c(=O)c2ccccc12`, the Percent Effect is 5.74%.

For `COCC1CCCN(C(=O)c2cc(Cn3ccc4ccccc43)[nH]n2)C1` (stereo not given), the Percent Effect is -0.666%.

For `CC(C)S(=O)(=O)NCC1CCCN(C(=O)c2ccc3c(c2)CCC3)C1` (stereo not given), the Percent Effect turned out to be 7.28%.

Turning to `N#Cc1c(F)cccc1N1CCC(NS(=O)(=O)c2cccs2)CC1`, the Percent Effect amounted to 14%.

Take `CNc1nc2c(c(C(=O)N3CCCC3)n1)CN(Cc1nccn1C)CC2`: the Percent Effect was 19.4%.

With `CC(C)CCN1CN=C(NS(=O)(=O)c2ccc(F)cc2)NC1`, the Percent Effect turned out to be 9.61%.

With `CN(Cc1ncc(C(C)(C)C)o1)C1CCCN(c2cccnn2)C1` (stereo not given), the Percent Effect is 13.2%.

As for `Cc1nc2cc(C3CCN(Cc4cccc(F)c4F)C3)nn2c(O)c1C` (stereo not given), the Percent Effect was determined as 2.81%.

Take `CCS(=O)(=O)CCN1CCCC1c1noc(C2CC2)n1` (stereo not given): the Percent Effect stood at 6.63%.

Consider `Cc1nc(Cn2nc(C3CCNCC3)n(Cc3ccccc3)c2=O)no1`, for which the Percent Effect was 12.1%.

Take `CN(C)C(=O)COC1COC2(CCN(S(C)(=O)=O)CC2)C1` (stereo not given): the Percent Effect stood at 18.1%.

With `CCNC(=O)NC(=O)CSC(C)c1c(F)cccc1F` (stereo not given), the Percent Effect is 22.3%.

As for `Cn1cccc1CNC(=O)CCCc1nnc2ccccn12`, the Percent Effect worked out at 12.4%.

For the compound `Cc1cccc(CN(Cc2ccc(C)o2)C2CC(C)(C)NC(C)(C)C2)n1`, the Percent Effect turned out to be 10.8%.

Regarding `Cc1ccc(C2CSCCN2C(=O)c2ccsc2)o1` (stereo not given), the Percent Effect came to 8.15%.

In the case of `Cc1csc(N2CCN(C(=O)CCC(=O)c3ccc(C)s3)CC2)n1`, the Percent Effect was found to be 13.5%.

Consider `O=C(c1cnccn1)N1C[C@@H]2CC[C@H](C1)N(C(=O)Cc1ccsc1)C2`, for which the Percent Effect stood at 9.32%.

As for `Cc1ncsc1C(=O)N1CCCC(c2noc(C(C)C)n2)C1` (stereo not given), the Percent Effect turned out to be 15.3%.
